# Shown is part of a subset that was picked to be rich in hits.
# BoNT F protease – BoNT F light chain protease inhibition | Multiplex microsphere protease cleavage assay, flow cytometry | inhibition, % at 10 µM | hit rate 0.22% among 360,000; in the data active = inhibition above about 35%, passing the limit was not always enough; inconclusive = no clear call, values can overlap the other calls
# Anthrax LF prot – blocks Bacillus anthracis lethal factor protease; multiplex microsphere protease cleavage assay, LF; inhibition, % at 10 µM; hit rate 0.12% among 360,000; AID 588501
# Bead autofluor – flagged as autofluorescent in microsphere protease counterscreen | compound autofluorescence counterscreen, microsphere flow cytometry; stronger effect = higher value | fluorescence intensity (no concentration beside the values) | hit rate 3.1% among 360,000; in the data active = fluorescence intensity above about 16000; inconclusive = no clear call, values can overlap the other calls
# BoNT-A LC inh2 – BoNT A light chain protease inhibition. multiplex microsphere protease substrate cleavage, flow cytometry. hit rate 0.17% among 360,000. inhibition, % at 10 µM
# TcdB inh – blocks C. difficile toxin B glycohydrolase activity | P18177 | TcdB glycohydrolase enzymatic assay, plate reader | inhibition, % at 9.99 µM | hit rate 0.24% among 350,000 | AID 652162; in the data active = inhibition above about 10%
# Numbers stand for hits; - = inactive; ? = inconclusive; . = not tested or not shown; ! = not active in a repeat. Cut-off read from the data, not from the text of the source, unless noted: active = inhibition above about 30%; inconclusive = no clear call, values can overlap the other calls; inactive = below that.
SMILES,BoNT F protease,Anthrax LF prot,Bead autofluor,BoNT-A LC inh2,TcdB inh
O=C(c1cccc(S(=O)(=O)N2CCCCCC2)c1)N1CCN(c2ccccc2)CC1,-,-,-,-,-
C[C@H](CO)N1C[C@H](C)[C@H](CN(C)S(=O)(=O)c2cn(C)cn2)Oc2ncc(-c3ccc(F)cc3)cc2C1=O,.,.,.,.,-
CN1CCN(c2ccccc2NC(=O)COc2ccc(Br)cc2)CC1,-,-,21142,-,.
C/C(=C\c1ccccc1)C(=O)n1nnc2ccccc21,-,-,17498,-,-
COc1ccc(-c2noc(C3CCCN(S(=O)(=O)c4cccc(Cl)c4)C3)n2)cc1OC (stereo unspecified),-,-,23625,-,-
COc1cccc(/C=N/N2CCN(c3ccccc3OC)CC2)c1,-,-,24263,-,.
O=C(Nc1ccccc1F)N1C[C@H]2[C@@H](c3ccccc31)[C@@H](CO)N2C(=O)C1CCOCC1,.,.,.,.,-
O=S(=O)(NCC1CCCO1)c1ccc(-c2ccc(S(=O)(=O)NCC3CCCO3)cc2)cc1 (stereo unspecified),-,-,-,-,-
CCC(=O)Nc1ccc2c(c1)C(=O)N(C)C[C@H](OC)[C@@H](C)CN(CCC(F)(F)F)[C@@H](C)CO2,.,.,.,.,-
CN(C)CC(=O)N[C@H]1CC[C@@H](CCn2cc(CN(C)C)nn2)O[C@H]1CO,.,.,.,.,-
Cc1cc(OCCCCN2C(=O)NC(C)(C)C2=O)cc(C)c1Cl,-,-,23207,-,.
CCCCn1c(N)c(-c2nc3ccccc3s2)c2c([N+](=O)[O-])nn(CC)c(=O)c21,-,-,-,-,.
COc1ccc(-c2nnn(CC(=O)N(Cc3ccccc3Cl)C(C(=O)NCC3CCCO3)c3ccco3)n2)cc1 (stereo unspecified),-,-,20046,-,.
C[C@@H]1CN([C@H](C)CO)C(=O)c2cc(NC(=O)CCN3CCOCC3)ccc2O[C@H]1CN(C)Cc1ccc(-c2ccccc2)cc1,.,.,.,.,-
C[C@@H]1CCCCO[C@@H](CN(C)Cc2ccc(C(=O)O)cc2)[C@@H](C)CN([C@H](C)CO)C(=O)c2cc(NC(=O)Nc3ccccc3)ccc2O1,.,.,.,.,-
CO[C@@H]1CN(C)C(=O)c2cc(NC(=O)Nc3ccc(Cl)cc3)ccc2OC[C@@H](C)N(C)C[C@@H]1C,.,.,.,.,-
CC1CCCCN1C(=O)c1ccc(S(=O)(=O)N2CCCCC2C)cc1 (stereo unspecified),-,-,-,-,.
C[C@H](O)C#Cc1cnc2c(c1)C(=O)N([C@@H](C)CO)C[C@@H](C)[C@H](CN(C)C(=O)c1ccncc1)O2,.,.,.,.,-
CCn1c(-c2cc3c(C(F)(F)F)nn(C)c3s2)n[nH]c1=S,-,-,16651,-,.
Cc1ccc2c(c1)sc1nc(=O)n(-c3cccc(Cl)c3)c(=O)n12,-,-,22395,-,.
N/C(=N\OC(=O)CCC1CCCC1)c1ccc(Br)cc1,-,-,-,-,-
C#CC(CC)(CC)NC(=O)/C=C/C(=O)O,?,32,?,-,-
C[C@H]1CCCCO[C@H](CN(C)C(=O)Nc2cccc3ccccc23)[C@@H](C)CN([C@@H](C)CO)C(=O)c2cc(NC(=O)C3CCCCC3)ccc2O1,.,.,.,.,-
Cc1ccc(-c2nnn(CC(=O)N(c3ccccc3F)C(C(=O)NCC3CCCO3)c3c[nH]c4ccccc34)n2)cc1 (stereo unspecified),-,-,16194,-,.
C[C@H](CO)N1C[C@H](C)[C@H](CN(C)C(=O)Nc2ccccc2F)Oc2ncc(C#CCN(C)C)cc2C1=O,.,.,.,.,-
SMILES,BoNT F protease,Anthrax LF prot,Bead autofluor,BoNT-A LC inh2,TcdB inh
CCC(=O)Nc1sc2c(c1C#N)CCCCC2,-,-,-,-,.
COc1ccc(CCNC(=O)C2CCN(Cc3nc(-c4ccccc4C)oc3C)CC2)cc1OC,-,-,22311,-,.
C[C@H](CO)N1C[C@H](C)[C@@H](CN(C)C(=O)Nc2ccc(C(F)(F)F)cc2)Oc2ccc(NC(=O)C3CCCCC3)cc2C1=O,-,-,-,-,14!
CCCN(C)C[C@H]1OCCCC[C@H](C)Oc2ccc(NC(=O)C3CCCCC3)cc2C(=O)N([C@@H](C)CO)C[C@H]1C,.,.,.,.,-
CC1(C)CC(=O)C2=C(C1)N(c1ccc(F)cc1)C(N)=C(C#N)C2c1cccs1 (stereo unspecified),-,-,-,-,.
COCC(=O)Nc1ccc2c(c1)[C@@H]1C[C@H](CC(=O)NCc3ccc(-c4ccccc4)cc3)O[C@@H](CO)[C@@H]1O2,.,.,.,.,-
CCc1c(C)sc(NC(=S)N2CCN(C(=O)C3CCCO3)CC2)c1C(=O)OC (stereo unspecified),-,-,51235,-,-
COCCNC(=O)Nc1ccc2nc(-c3cccs3)c(-c3cccs3)nc2c1,41.6,57.4,-,132.5,.
Cc1oc(-c2ccccc2F)nc1CN1CCC(C(=O)NCc2ccco2)CC1,-,-,19776,?,.
Cc1cc(NC(=O)c2c(F)cccc2Cl)n(-c2nc3ccccc3[nH]2)n1,-,-,-,-,.
Cc1ccccc1-n1c(=O)cc(N2CCc3ccccc3C2)[nH]c1=O,-,-,19487,-,-
C[C@@H]1CN([C@H](C)CO)C(=O)Cc2cc(NS(=O)(=O)c3cn(C)cn3)ccc2O[C@@H]1CN(C)Cc1ccncc1,.,.,.,.,-
N#Cc1ccccc1NC(=O)CNc1ccccc1N1CCCCC1,-,-,22615,?,.
CCC(=O)N1[C@@H]2CN(S(=O)(=O)c3ccccc3C)c3ccccc3[C@@H]2[C@@H]1CO,.,.,.,.,-
CCOC(=O)CC(C(=O)OCC)P(=O)(c1ccccc1)c1ccccc1 (stereo unspecified),-,-,-,-,.
